# Source: the supplement of paper PMC4166925
# ± gives the standard deviation of the averaged measurements. Over roughly 33,000 sequences, “E-score (dimensionless, -0.5 to 0.5)” has its median near -0.046; the highest 2% begin near 0.36. For the sample, the highest values were picked, then their nearest neighbours and some sequences at random.
# Test system: T1, SpTbr T-box DNA-binding domain (GST fusion)
# T1 sequence: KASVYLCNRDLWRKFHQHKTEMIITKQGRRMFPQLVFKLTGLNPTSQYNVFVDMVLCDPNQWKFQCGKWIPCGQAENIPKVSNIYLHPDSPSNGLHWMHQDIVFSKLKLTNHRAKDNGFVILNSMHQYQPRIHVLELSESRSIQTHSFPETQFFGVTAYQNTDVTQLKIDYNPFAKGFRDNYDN
# Experiment: PBM E-score of 8-mer (E-score (dimensionless, -0.5 to 0.5)); Tbr is Tbrain of the sea star Patiria miniata (Pm) or the sea urchin Strongylocentrotus purpuratus (Sp); higher = stronger binding preference
# Details: the construct has about 5 more residues each side
# Description: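 Universal protein-binding microarray (Agilent AMADID 016060, 60-bp probes with a 35-bp variable region) incubated with 200 nM GST-fused Strongylocentrotus purpuratus Tbr T-box DNA-binding domain (residues 362-554) in PBS pH 7.5. Scored for every ungapped 8-mer (given with its reverse complement) as E-score (range -0.5 to 0.5; >0.45 counts as bound) and Z-score of median probe intensity. Two replicate arrays (datasets 1 and 2).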
# 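Further: protein at 200 nM in PBS on universal double-stranded arrays.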
row,Sequence,PBM E-score of 8-mer
1,CACTCACG,0.266 ± 0.052
2,CTTACGCC,0.177 ± 0.0022
3,CGTATGCC,-0.271 ± 0.057
4,GAACCTTA,-0.0824 ± 0.12
5,CACCTAAA,0.3188 ± 0.00098
6,CACCTATC,0.358 ± 0.012
7,GTTGTTAA,0.339 ± 0.034
8,GAGTCGAC,0.107 ± 0.061
9,AACCTGCG,0.0936 ± 0.029
10,CGTGACAG,0.217 ± 0.019
11,AGACTGCG,0.0627 ± 0.0045
12,CCGAGACG,-0.121 ± 0.015
13,CTAGCTAA,0.041 ± 0.025
14,CATGAAAC,-0.146 ± 0.031
15,CACAGCAG,-0.0256 ± 0.044
16,GGTTGTTA,0.213 ± 0.048
17,AGGACTAT,-0.234 ± 0.035
18,ACACACCT,0.44741 ± 0.0002
19,ACCGTGTG,0.203 ± 0.052
20,GTGTGAGA,0.4699 ± 0.0024
21,ACACTTGC,0.4 ± 0.0054
22,ACCTGTGC,0.151 ± 0.018
23,AATGCTGT,-0.0262 ± 0.063
24,CGCACCCG,0.267 ± 0.054
25,AGACCATG,-0.0594 ± 0.025

row,Sequence,PBM E-score of 8-mer
1,ATGGGGAG,-0.243 ± 0.051
2,TCACCTCA,0.387 ± 0.0086
3,CCTTCACC,0.14 ± 0.013
4,GAGGTGGC,0.3855 ± 0.0037
5,CGGCCCTC,-0.119 ± 0.093
6,CCACACTA,0.279 ± 0.029
7,AGGTGTGG,0.486 ± 0.0081
8,TGCGTGAA,0.3936 ± 0.0023
9,CAATACTG,-0.127 ± 0.0078
10,AGCTACAA,-0.161 ± 0.011
11,CACCCCCC,0.184 ± 0.003
12,AACTAATG,-0.0496 ± 0.012
13,ATTAACAG,0.139 ± 0.014
14,GTTTCGCA,0.36 ± 0.02
15,GAGTGTAA,0.235 ± 0.04
16,AAGTGACT,0.0603 ± 0.012
17,CACCTCGC,0.439 ± 0.012
18,CAGGTCTA,-0.191 ± 0.055
19,AGACACTC,0.129 ± 0.029
20,ATAGCCAT,-0.118 ± 0.018
21,CTACTACC,-0.112 ± 0.033
22,CATCGCGC,0.259 ± 0.032
23,CCACTATC,0.129 ± 0.028
24,ACCACCTG,0.224 ± 0.037
25,GGATAGAC,-0.202 ± 0.041

row,Sequence,PBM E-score of 8-mer
1,CTGTTATA,0.137 ± 0.071
2,GTTCATCA,0.0211 ± 0.0087
3,ACGCACCT,0.366 ± 0.0075
4,ACCGTTCC,-0.000825 ± 0.11
5,CTTAACAA,0.243 ± 0.0056
6,CTCGTATA,-0.142 ± 0.0069
7,ACTCACAT,0.124 ± 0.049
8,CTTCACAC,0.4852 ± 0.00088
9,GACTCACA,0.313 ± 0.038
10,AGTCCATA,-0.295 ± 0.063
11,ATTCTCAG,0.0379 ± 0.094
12,AATCACAA,0.212 ± 0.018
13,AGCTGTCC,0.00624 ± 0.016
14,AGGAGGTG,0.391 ± 0.03
15,AGTGGCAA,0.305 ± 0.0085
16,AGTGTAAA,0.338 ± 0.049
17,CCGAACGC,-0.0118 ± 0.08
18,ACGCGAAG,0.185 ± 0.027
19,GGGCGTCA,0.376 ± 0.017
20,AACGCCTT,0.367 ± 0.041
21,CCACTTAG,-0.0238 ± 0.042
22,ATTGACAA,0.298 ± 0.026
23,CAGATGCG,-0.139 ± 0.019
24,AAGGTGGT,0.247 ± 0.033
25,ACCGCTGC,0.0922 ± 0.006

row,Sequence,PBM E-score of 8-mer
1,GCCGACAA,0.161 ± 0.014
2,ACACCCGG,0.317 ± 0.042
3,TTGTTAAA,0.184 ± 0.12
4,ACACGTCG,0.372 ± 0.0071
5,ACACTTTC,0.402 ± 0.027
6,GAAATGGA,-0.101 ± 0.0095
7,AGTGTGGG,0.399 ± 0.018
8,GGCGCGAC,0.369 ± 0.017
9,AATGCGTG,0.253 ± 0.028
10,CGAGGGCC,-0.127 ± 0.057
11,TACACGAA,-0.0857 ± 0.046
12,GTCAATAA,0.129 ± 0.034
13,TAAGGCTA,-0.149 ± 0.077
14,GCTGTAAC,-0.0609 ± 0.029
15,ACAAAGCC,-0.0854 ± 0.036
16,TCACGCGA,0.3949 ± 0.0026
17,CACCTTGG,0.45 ± 0.005
18,AACAACAA,0.102 ± 0.0091
19,GCTTAGGA,-0.107 ± 0.059
20,TGCGTTAA,0.208 ± 0.026
21,CGCTAATA,0.135 ± 0.092
22,AAGTGACA,0.427 ± 0.013
23,CGGCGTCA,0.223 ± 0.02
